According to PubChem BioAssay (Tox21):
Where “and” joins values, the source holds several entries; their conditions need not be identical. Equal entries are not always repeated. Results filed as inconclusive are left out. The source holds several records for some structures; these can differ, active in one and inactive in another. Calls of active or inactive are those of the source. Unless noted, calls follow the shape of the dose curve; as a rule, active = well fitted curve in the direction sought with a large enough effect in the repeat runs; inconclusive = weak or mixed curves; inactive = no such curve, though single readings can be large; an effect the other way counts as inactive or inconclusive.

What was measured:
[1] = qHTS assay to identify small molecule antagonists of the glucocorticoid receptor (GR) signaling pathway - cell viability counter screen (AID 720693); also: nearly all actives have a fitted effect of over 55% in size
[2] = qHTS assay for identifying genotoxic compounds that show differential cytotoxicity against isogenic chicken DT40 cell lines with known DNA damage response pathways - wild type cell line (AID 743012); also: nearly all actives have a fitted effect of over 60% in size; also: potency is read from the fitted curve at half-maximal effect
Summary of the method: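 CellTiter-Glo luminescence readout of viability in wild type DT40 cells after 40 h compound exposure at 37 C/5% CO2; 300 cells/well; reagent incubated 30 min at room temperature before reading.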

[3] = qHTS assay for identifying genotoxic compounds that show differential cytotoxicity against isogenic chicken DT40 cell lines with known DNA damage response pathways - Rev3 mutant cell line (AID 743014); also: nearly all actives have a fitted effect of over 55% in size; also: potency is read from the fitted curve at half-maximal effect
[4] = qHTS assay for identifying genotoxic compounds that show differential cytotoxicity against isogenic chicken DT40 cell lines with known DNA damage response pathways - Rad54/Ku70 mutant cell line (AID 743015); also: nearly all actives have a fitted effect of over 60% in size; also: potency is read from the fitted curve at half-maximal effect
[5] = qHTS assay to identify small molecule antagonists of the androgen receptor (AR) signaling pathway - cell viability counter screen (AID 743033; also: nearly all actives have a fitted effect of over 45% in size)
[6] = qHTS assay to identify small molecule antagonists of the androgen receptor (AR) signaling pathway using the MDA cell line - cell viability counter screen (AID 743041; also: nearly all actives have a fitted effect of over 45% in size)
Summary of the method: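 Cytotoxicity counter screen: MDA-kb2 AR-luc cells, compound + R1881, 16 h, 37C, 0% CO2; CellTiter-Fluor added at 15.5 h, fluorescence read after 30 min.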

[7] = qHTS assay to identify small molecule antagonists of the thyroid receptor (TR) signaling pathway - cell viability counter screen (AID 743064); also: nearly all actives have a fitted effect of over 50% in size
Summary of the method: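 Same-well viability check: GH3.TRE-Luc cells stimulated with 1 nM T3 alongside test compound for 23.5 h, followed by CellTiter-Fluor fluorescence.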

[8] = biological target: Estrogen receptor (Homo sapiens) (UniProt P03372); experiment: qHTS assay to identify small molecule antagonists of the estrogen receptor alpha (ER-alpha) signaling pathway (AID 743069; active = well fitted curve in the direction sought with a large enough effect in the signal ratio in the repeat runs, not every such curve was filed as active; the % refers to the signal ratio)
Estrogen receptor (Homo sapiens), sequence (P03372 whole entry, looked up): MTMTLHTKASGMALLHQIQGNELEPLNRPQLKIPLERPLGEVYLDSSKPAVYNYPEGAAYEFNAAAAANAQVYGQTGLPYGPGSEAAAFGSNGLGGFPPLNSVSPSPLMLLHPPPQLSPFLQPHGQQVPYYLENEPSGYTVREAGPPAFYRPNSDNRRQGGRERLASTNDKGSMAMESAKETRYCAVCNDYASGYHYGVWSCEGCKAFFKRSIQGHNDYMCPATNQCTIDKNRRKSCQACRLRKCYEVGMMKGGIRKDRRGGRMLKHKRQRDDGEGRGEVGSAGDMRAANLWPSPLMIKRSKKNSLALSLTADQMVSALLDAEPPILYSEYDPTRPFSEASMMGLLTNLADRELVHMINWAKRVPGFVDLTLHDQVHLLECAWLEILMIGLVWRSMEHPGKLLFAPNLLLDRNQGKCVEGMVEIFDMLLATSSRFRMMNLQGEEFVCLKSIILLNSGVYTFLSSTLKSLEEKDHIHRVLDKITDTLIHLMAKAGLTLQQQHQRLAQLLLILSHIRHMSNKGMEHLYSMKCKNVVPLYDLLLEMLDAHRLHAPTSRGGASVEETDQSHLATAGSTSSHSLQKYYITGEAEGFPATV
Summary of the method: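 Beta-lactamase FRET fluorescence is read after 2 hr at room temperature with LiveBLAzer B/G substrate. Before that, ER-alpha-bla HEK293 cells sit 4 hr after plating, then receive compound plus 17beta-estradiol and incubate 18 hr at 37C.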

[9] = qHTS assay to identify small molecule antagonists of the estrogen receptor alpha (ER-alpha) signaling pathway - cell viability counter screen (AID 743074; calls by dose curve;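 also: HEK293 cells carrying ER-alpha-UAS-bla reporter stimulated with 17beta-estradiol; nearly all actives have a fitted effect of over 45% in size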; also: potency is read from the fitted curve at half-maximal effect)
[10] = biological target: Estrogen receptor (Homo sapiens) (UniProt P03372); experiment: qHTS assay to identify small molecule agonists of the estrogen receptor alpha (ER-alpha) signaling pathway using the BG1 cell line (AID 743079); also: nearly all actives have a fitted effect of over 20% in size; also: potency is read from the fitted curve at half-maximal effect
[11] = qHTS assay to identify small molecule antagonists of the estrogen receptor alpha (ER-alpha) signaling pathway using the BG1 cell line (AID 743080; calls by dose curve;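 also: BG1 cells stimulated with 17beta-estradiol alongside compound; nearly all actives have a fitted effect of over 25% in size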; also: potency is read from the fitted curve at half-maximal effect)
Summary of the method: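 Readout is ONE-Glo luminescence, taken 30 min at room temperature after reagent addition, preceded by a CellTiter-Fluor viability read; BG1-Luc-4E2 cells had received compound and 17beta-estradiol for 21.5 h at 37 C.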

[12] = qHTS assay to identify small molecule antagonists of the estrogen receptor alpha (ER-alpha) signaling pathway using the BG1 cell line - cell viability counter screen (AID 743081);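 also: compound given together with 17beta-estradiol as the ER stimulus; series mostly up to about 70 µM; nearly all actives have a fitted effect of over 45% in size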
[13] = qHTS assay to identify small molecule antagonists of the thyroid receptor (TR) signaling pathway (AID 743065); also: nearly all actives have a fitted effect of over 55% in size; also: potency is read from the fitted curve at half-maximal effect
Summary of the method: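 GH3.TRE-Luc rat pituitary cells (two TREs driving luciferase) were dosed with compound, then stimulated with 1 nM T3 (final) for 23.5 h at 37 C. ONE-Glo luminescence was the read-out, with CellTiter-Fluor fluorescence as the cytotoxicity counter-screen.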

[14] = test system: thyroid hormone receptor (rat, GH3 cells); experiment: qHTS assay to identify small molecule agonists of the thyroid receptor (TR) signaling pathway (AID 743066; calls by dose curve)
[15] = biological target: Estrogen receptor (Homo sapiens) (UniProt P03372); experiment: qHTS assay to identify small molecule agonists of the estrogen receptor alpha (ER-alpha) signaling pathway (AID 743075; calls by dose curve;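 also: HEK293 GripTite cells with ER-alpha and UAS-driven beta-lactamase reporter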)
Aromatase (Homo sapiens) = Aromatase (Homo sapiens) (UniProt P11511); experiment: qHTS assay to identify aromatase inhibitors (AID 743083); also: series mostly up to about 70 µM; nearly all actives have a fitted effect of over 55% in size
Aromatase (Homo sapiens), sequence (P11511 whole entry, looked up): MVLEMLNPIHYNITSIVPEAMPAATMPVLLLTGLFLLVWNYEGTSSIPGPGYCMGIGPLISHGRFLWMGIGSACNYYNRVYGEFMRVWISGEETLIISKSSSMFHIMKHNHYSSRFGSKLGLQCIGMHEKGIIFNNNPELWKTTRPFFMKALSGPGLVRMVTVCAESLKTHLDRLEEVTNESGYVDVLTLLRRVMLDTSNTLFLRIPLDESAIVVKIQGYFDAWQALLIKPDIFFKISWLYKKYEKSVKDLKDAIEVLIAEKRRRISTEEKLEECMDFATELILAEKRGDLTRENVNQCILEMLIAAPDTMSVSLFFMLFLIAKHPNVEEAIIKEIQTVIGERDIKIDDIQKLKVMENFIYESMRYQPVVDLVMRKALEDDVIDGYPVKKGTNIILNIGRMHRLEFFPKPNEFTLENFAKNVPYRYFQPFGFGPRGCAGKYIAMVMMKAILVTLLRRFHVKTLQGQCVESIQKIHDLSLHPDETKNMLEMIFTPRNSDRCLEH

[16] = biological target: Androgen receptor (Homo sapiens) (UniProt P10275); experiment: qHTS assay to identify small molecule agonists of the androgen receptor (AR) signaling pathway (AID 743036; active = well fitted activation curve with a large enough effect in the signal ratio in the repeat runs, with a control signal flat, not every such curve was filed as active; the % refers to the signal ratio)
Androgen receptor (Homo sapiens), sequence (P10275 whole entry, looked up): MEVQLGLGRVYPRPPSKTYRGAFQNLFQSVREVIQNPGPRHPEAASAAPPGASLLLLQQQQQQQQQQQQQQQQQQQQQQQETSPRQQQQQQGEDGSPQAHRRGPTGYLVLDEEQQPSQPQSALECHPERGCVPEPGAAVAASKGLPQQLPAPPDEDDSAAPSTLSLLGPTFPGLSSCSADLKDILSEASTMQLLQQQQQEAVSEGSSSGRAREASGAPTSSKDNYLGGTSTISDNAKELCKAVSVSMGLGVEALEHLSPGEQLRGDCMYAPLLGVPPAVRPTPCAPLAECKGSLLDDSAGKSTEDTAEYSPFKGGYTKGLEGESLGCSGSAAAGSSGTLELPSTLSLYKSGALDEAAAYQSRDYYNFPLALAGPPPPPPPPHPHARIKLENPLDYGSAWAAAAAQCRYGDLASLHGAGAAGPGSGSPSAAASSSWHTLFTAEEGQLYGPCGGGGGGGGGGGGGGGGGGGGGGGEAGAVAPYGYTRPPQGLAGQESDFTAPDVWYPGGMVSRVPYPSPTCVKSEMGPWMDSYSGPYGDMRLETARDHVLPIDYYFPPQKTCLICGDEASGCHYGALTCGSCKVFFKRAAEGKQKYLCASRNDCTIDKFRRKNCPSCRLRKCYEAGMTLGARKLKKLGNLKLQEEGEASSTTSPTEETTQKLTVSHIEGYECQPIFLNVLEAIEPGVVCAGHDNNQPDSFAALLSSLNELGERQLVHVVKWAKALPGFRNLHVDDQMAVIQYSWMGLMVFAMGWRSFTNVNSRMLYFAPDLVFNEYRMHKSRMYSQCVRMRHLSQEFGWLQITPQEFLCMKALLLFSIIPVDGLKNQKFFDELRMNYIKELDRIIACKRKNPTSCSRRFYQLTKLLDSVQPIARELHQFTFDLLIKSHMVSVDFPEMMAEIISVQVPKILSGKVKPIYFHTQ
Summary of the method: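 Agonist activity was scored by beta-lactamase reporter fluorescence in stably transfected HEK293 cells exposed to compounds for 16 h at 37C and 5% CO2. Substrate loading took 2 h at room temperature.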

[17] = biological target: Androgen receptor (Homo sapiens) (UniProt P10275); experiment: qHTS assay to identify small molecule agonists of the androgen receptor (AR) signaling pathway using the MDA cell line (AID 743040; also: nearly all actives have a fitted effect of over 20% in size)
Summary of the method: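 Luciferase read-out, ONE-Glo, 30 min RT. Cells: MDA-kb2 AR-luc, MMTV promoter with AR and GR response elements. Compound exposure 16 h, 37C, 0% CO2, after 5 h pre-incubation. qHTS agonist mode.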

[18] = biological target: Androgen receptor (Homo sapiens) (UniProt P10275); experiment: qHTS assay to identify small molecule antagonists of the androgen receptor (AR) signaling pathway using the MDA cell line (AID 743042; also: nearly all actives have a fitted effect of over 55% in size)
Summary of the method: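 MDA-kb2 breast carcinoma cells carrying MMTV-luciferase (AR/GR responsive) were co-treated with compounds and the agonist R1881 for 16 h at 37C. Inhibition read as ONE-Glo luminescence; CellTiter-Fluor fluorescence measured in parallel for cytotoxicity.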

[19] = biological target: Androgen receptor (Homo sapiens) (UniProt P10275); experiment: qHTS assay to identify small molecule antagonists of the androgen receptor (AR) signaling pathway (AID 743035; active = well fitted inhibition curve with a large enough effect in the signal ratio in the repeat runs, not every such curve was filed as active; the % refers to the signal ratio)
Summary of the method: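 AR-bla HEK293 reporter cells; 4 h settle at 37C/5% CO2; compound + R1881 agonist, 16 h at 37C; LiveBLAzer B/G FRET substrate 2 h RT; fluorescence intensity read. qHTS format.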

Measured: Potency

Cc1cccc([N+](=O)[O-])c1
not listed: [13] | [14] | [15] | Aromatase (Homo sapiens) | [16] | [17] | [18] | [19]
inactive: all other assays above

CCCCCOC(=O)c1ccccc1C(=O)OCCCCC
inactive and 61.1 µM (active): [2]
not listed: [16] | [17] | [18] | [19]
inactive: all other assays above

COc1ccc2c3c1O[C@H]1[C@@H](O)C=C[C@H]4[C@@H](C2)N(C)CC[C@@]341
not listed: [6] | [13] | [16] | [17] | [18] | [19]
inactive: all other assays above

CC1OC(C)OC(C)O1 (configuration not stated)
inactive: [1] | [2] | [3] | [4] | [5] | [6] | [9] | [12] | Aromatase (Homo sapiens)

c1ccc2c(c1)oc1ccccc12
inactive: [1] | [2] | [3] | [4] | [5] | [7] | [13] | [14] | [9] | [12]

CN(C)CCO
not listed: [4] | [16] | [17] | [18] | [19]
inactive: all other assays above

CCCCOC(=O)c1ccccc1C(=O)OCCCC
77 µM (active) and inactive: [10]
active: [2] 24.3 µM
not listed: [6] | [16] | [17] | [18] | [19]
inactive: all other assays above

O=C(O)c1ccccn1
not listed: [6] | [16] | [17] | [18] | [19]
inactive: all other assays above

OCCN(CCO)CCO
inactive: [1] | [2] | [3] | [4] | [5] | [7] | [13] | [14] | [9] | [12]

O=[N+]([O-])c1ccccc1
not listed: [6] | [16] | [17] | [18] | [19]
inactive: all other assays above

CN(C)N=O
inactive: [1] | [2] | [3] | [4] | [5] | [7] | [13] | [14] | [9] | [12] | Aromatase (Homo sapiens)

C[C@]12CC[C@H]3[C@@H](CC[C@@]45O[C@@H]4C(O)=C(C#N)C[C@]35C)[C@@H]1CC[C@@H]2O
inactive and 27.3 µM (active): [3]
active: [4] 30.6 µM
inactive and 61.1 µM (active): [2]
inactive: [1] | [5] | [6] | [9] | [12] | Aromatase (Homo sapiens)

CC(C)OC(=O)Nc1ccccc1
active: [10] 30.7 µM and 54.5 µM
not listed: [4] | [16] | [17] | [18] | [19]
inactive: all other assays above

CCNc1nc(NC(C)C)nc(SC)n1
active: [3] 61.1 µM
inactive and 61.1 µM (active): [2]
not listed: [4] | [8] | [10] | [11] | [15] | [19]
inactive: all other assays above

CCC(C)(CC)c1cc(NC(=O)c2c(OC)cccc2OC)on1
active: [2] 52.4 µM | [3] 66 µM | [4] 46.7 µM | [13] 54.6 µM
inactive: [1] | [5] | [7] | [14] | [9] | [12] | Aromatase (Homo sapiens)

CCC12COCN1COC2
not listed: [4] | [16] | [17] | [18] | [19]
inactive: all other assays above

CCN(CC)CCO
inactive: [1] | [2] | [3] | [4] | [5] | [7] | [13] | [14] | [9] | [12] | Aromatase (Homo sapiens)

O=Cc1cccc(Oc2ccccc2)c1
not listed: [6] | [10] | [16] | [17] | [18] | [19]
inactive: all other assays above

CN(N=O)c1ccccc1
not listed: [6] | [16] | [17] | [18] | [19]
inactive: all other assays above

Clc1ccc(Cl)cc1
not listed: [4] | [16] | [17] | [18] | [19]
inactive: all other assays above

COC(=O)NS(=O)(=O)c1ccc(N)cc1
not listed: [4] | [16] | [17] | [18] | [19]
inactive: all other assays above

CCN(CC)c1ccccc1
not listed: [4]
inactive: all other assays above

CC(C)(C)OOC(=O)c1ccccc1
inactive: [1] | [2] | [3] | [4] | [5] | [7] | [13] | [14] | [9] | [12] | Aromatase (Homo sapiens)

CC(NC(C)(C)C)C(=O)c1cccc(Cl)c1 (configuration not stated)
inactive and 23 µM (active): [3]
inactive: [1] | [2] | [4] | [5] | [7] | [13] | [14] | [9] | [12] | Aromatase (Homo sapiens)

CCc1cccc(C)c1N(C(=O)CCl)C(C)COC (configuration not stated)
active: [2] 40.8 µM and 10.9 µM | [3] 16.2 µM and 12.2 µM | [4] 45.8 µM and 17.2 µM
inactive: [1] | [5] | [6] | [7] | [9] | [12]

CC(Oc1ccc(Cl)cc1Cl)C(=O)O (configuration not stated)
not listed: [6] | [16] | [17] | [18] | [19]
inactive: all other assays above

C1CN2CCN1CC2
inactive and 4.36 µM (active): [9]
not listed: [6] | [16] | [17] | [18] | [19]
inactive: all other assays above

O=[N+]([O-])c1ccc([As](=O)(O)O)cc1
not listed: [6] | [16] | [17] | [18] | [19]
inactive: all other assays above

C=CCO
inactive: [1] | [2] | [3] | [4] | [5] | [6] | [7] | [9] | [12] | Aromatase (Homo sapiens)

CC(C)(C)OOC(C)(C)C
not listed: [7] | [16] | [17] | [18] | [19]
inactive: all other assays above

CC(C)=C[C@@H]1[C@@H](C(=O)OCc2coc(Cc3ccccc3)c2)C1(C)C
inactive and 34.4 µM (active): [3]
inactive and 27.3 µM (active): [2]
not listed: [4] | [16] | [17] | [18] | [19]
inactive: all other assays above

CCOC(=O)c1ccccc1C(=O)OCC
not listed: [6] | [16] | [17] | [18] | [19]
inactive: all other assays above

CCOP(OCC)OCC
not listed: [6] | [16] | [17] | [18] | [19]
inactive: all other assays above

Cc1ccc(N)cc1Cl
not listed: [4] | [16] | [17] | [18] | [19]
inactive: all other assays above

[N-]=[N+]=[N-]
inactive and 68.6 µM (active): [11]
not listed: [4] | [6]
inactive: all other assays above

CC(C#N)CCC#N (configuration not stated)
not listed: [4] | [16] | [17] | [18] | [19]
inactive: all other assays above

O=C(NC(=O)c1c(F)cccc1F)Nc1cc(Cl)c(OC(F)(F)C(F)C(F)(F)F)cc1Cl (configuration not stated)
active: [2] 3.35 µM | [3] 4.22 µM
not listed: [4] | [18]
inactive: all other assays above

BrCCBr
18.8 µM (active) and inactive: [3]
not listed: [4] | [16] | [17] | [18] | [19]
inactive: all other assays above
